The values below come from PubChem BioAssay (EPA / NIEHS).

Assay [1] deals with Retinoic acid receptor RXR-alpha (Homo sapiens) (UniProt P19793). The experiment in a line: ATG_RXRa_TRANS: Attagene TRANS-FACTORIAL HepG2 Assay for human Retinoid X Receptor alpha (RXRa) (AID 2283012; active = hit-call score of the fitted dose curve at least 0.9, where 1 is the maximum). In a few lines: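 HepG2 cells transiently transfected with multiplexed GAL4-UAS reporter units and chimeric NR-GAL4 fusions, dosed 24 h. Reporter mRNA measured by RT-PCR, FAM labelling, HpaI digestion and capillary electrophoresis; gain-of-signal fitted relative to DMSO baseline.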
Sequence of Retinoic acid receptor RXR-alpha (Homo sapiens) (P19793 whole entry, looked up, the tested form may be a part): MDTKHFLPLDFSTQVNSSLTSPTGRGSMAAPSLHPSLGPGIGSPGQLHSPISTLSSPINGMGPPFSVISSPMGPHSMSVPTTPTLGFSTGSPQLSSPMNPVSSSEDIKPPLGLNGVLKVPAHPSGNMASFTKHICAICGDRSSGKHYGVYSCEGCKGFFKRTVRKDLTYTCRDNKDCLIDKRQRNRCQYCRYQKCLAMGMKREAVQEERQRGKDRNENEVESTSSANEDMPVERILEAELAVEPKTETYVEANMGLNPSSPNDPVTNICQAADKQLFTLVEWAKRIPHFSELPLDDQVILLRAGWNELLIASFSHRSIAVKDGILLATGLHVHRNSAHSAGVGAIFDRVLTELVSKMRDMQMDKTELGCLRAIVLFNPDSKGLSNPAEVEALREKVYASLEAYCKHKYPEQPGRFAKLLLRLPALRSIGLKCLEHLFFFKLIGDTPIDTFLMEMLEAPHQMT

The target in assay [2] is human Retinoid X Receptor beta (RXRb), RXRB (gene 6257) (UniProt P28702). The experiment in a line: ATG_RXRb_TRANS: Attagene TRANS-FACTORIAL HepG2 Assay for human Retinoid X Receptor beta (RXRb) (AID 2283013; active = hit-call score of the fitted dose curve at least 0.9, where 1 is the maximum). In a few lines:
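HepG2 cells transiently transfected with multiplexed reporter units driven by GAL4-UAS and exogenous chimeric NR-Gal4 proteins; treated 24 h. Reporter mRNA measured by RT-PCR, 6-FAM labelling and capillary electrophoresis; gain-of-signal fitted versus DMSO baseline.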

In assay [3] the target is human Thyroid Receptor alpha (THRa1), THRA (gene 7067) (UniProt P10827). The assay is described as follows: ATG_THRa1_TRANS: Attagene TRANS-FACTORIAL HepG2 Assay for human Thyroid Receptor alpha (THRa1) (AID 2283014; active = hit-call score of the fitted dose curve at least 0.9, where 1 is the maximum). The essentials:
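HepG2 cells transiently transfected with multiplexed GAL4-UAS reporter units for exogenous chimeric THRa1-Gal4; reporter mRNA measured 24 h after dosing by RT-PCR, 6-FAM labelling, HpaI digestion and capillary electrophoresis. Gain-of-signal fitted versus DMSO baseline.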

Read-out in assay [4]: E-selectin (Homo sapiens) (UniProt P16581)
The experiment in a line: BSK_3C_Eselectin: BioMAP Diversity Plus: 3C Assay for Eselectin Biomarker Activity (AID 2283015).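 Note: cell surface E-selectin protein quantified by ELISA 24 h after dosing.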 To be noted: primary human endothelial cells (HUVEC); actives raise or lower the signal. In a few lines: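 Primary human umbilical vein endothelial cells (3C system) were dosed with chemical and cell-surface E-selectin measured by ELISA 24 h later. Bidirectional curve fitting used DMSO as negative control and baseline.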

Read-out in assay [5]: Interleukin-1 alpha (IL1a), IL1A (gene 3552)
The experiment in a line: BSK_BE3C_IL1a: BioMAP Diversity Plus: BE3C Assay for Interleukin-1 alpha (IL1a) Biomarker Activity (AID 2283016). The conditions noted are these: primary human bronchial epithelial cells; actives raise or lower the signal. The essentials: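 Human primary bronchial epithelial cells (BE3C system) were dosed with compound and IL-1a measured by ELISA 24 h later. Activity was fitted bidirectionally against DMSO baseline; cytotoxicity was tracked in parallel cultures by SRB total-protein staining.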

Read-out in assay [6]: Monocyte Chemoattractant Protein-1 (MCP1), CCL2 (gene 6347)
The experiment in a line: BSK_3C_MCP1: BioMAP Diversity Plus: 3C Assay for Monocyte Chemoattractant Protein-1 (MCP1) Biomarker Activity (AID 2283017). To be noted: primary human endothelial cells (HUVEC); actives raise or lower the signal. In a few lines: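 Primary human umbilical vein endothelial cells (3C system) were exposed to test chemical for 24 h, after which MCP-1 was quantified by ELISA. Activity was fitted bidirectionally against DMSO as negative control and baseline.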

Read-out in assay [7]: Monocyte Chemoattractant Protein-1 (MCP1), CCL2 (gene 6347)
The assay is described as follows: BSK_4H_MCP1: BioMAP Diversity Plus: 4H Assay for Monocyte Chemoattractant Protein-1 (MCP1) Biomarker Activity (AID 2283018). The conditions noted are these: primary human endothelial cells (HUVEC); actives raise or lower the signal. In a few lines:
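Human umbilical vein endothelial cells (4H system) dosed with chemical; MCP-1 measured by ELISA 24 h after dosing. Bidirectional curve fitting against DMSO negative control as baseline; parallel SRB total-protein staining tracks overt cytotoxicity.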

Read-out in assay [8]: Human Leukocyte Antigen - DR isotype (HLADR), HLA-DRA (gene 3122)
The assay is described as follows: BSK_3C_HLADR: BioMAP Diversity Plus: 3C Assay for Human Leukocyte Antigen - DR isotype (HLADR) Biomarker Activity (AID 2283019).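 Note: ELISA of cell-surface HLA-DR on HUVEC 24 h after dosing.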 To be noted: primary human endothelial cells (HUVEC); actives raise or lower the signal. In a few lines:
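Primary human umbilical vein endothelial cells (3C system) were dosed with compound and cell-surface HLA-DR was quantified by ELISA at 24 h. Activity was fitted bidirectionally against DMSO as negative control and baseline.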

Read-out in assay [9]: Interleukin-8 (IL8), CXCL8 (gene 3576)
The assay is described as follows: BSK_3C_IL8: BioMAP Diversity Plus: 3C Assay for Interleukin-8 (IL8) Biomarker Activity (AID 2283020). The conditions noted are these: primary human endothelial cells (HUVEC); actives raise or lower the signal. The essentials:
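Primary human umbilical vein endothelial cells (3C system) were exposed to test chemical for 24 h, then IL-8 was quantified by ELISA. Responses were fitted bidirectionally against DMSO vehicle as baseline.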

Assay [10] deals with human Vitamin D Receptor (VDR), VDR (gene 7421) (UniProt P11473). The assay is described as follows: ATG_VDR_TRANS: Attagene TRANS-FACTORIAL HepG2 Assay for human Vitamin D Receptor (VDR) (AID 2283022; active = hit-call score of the fitted dose curve at least 0.9, where 1 is the maximum). The essentials: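 HepG2 cells were transiently transfected with multiple GAL4-UAS reporter units, so signal reflects exogenous chimeric receptor-Gal4 activity. After 24 h compound exposure, reporter mRNA was measured by RT-PCR, fluorescent labelling and capillary electrophoresis, fitted for gain of signal versus DMSO.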
Sequence of human Vitamin D Receptor (VDR), VDR (gene 7421) (P11473 whole entry, looked up, the tested form may be a part): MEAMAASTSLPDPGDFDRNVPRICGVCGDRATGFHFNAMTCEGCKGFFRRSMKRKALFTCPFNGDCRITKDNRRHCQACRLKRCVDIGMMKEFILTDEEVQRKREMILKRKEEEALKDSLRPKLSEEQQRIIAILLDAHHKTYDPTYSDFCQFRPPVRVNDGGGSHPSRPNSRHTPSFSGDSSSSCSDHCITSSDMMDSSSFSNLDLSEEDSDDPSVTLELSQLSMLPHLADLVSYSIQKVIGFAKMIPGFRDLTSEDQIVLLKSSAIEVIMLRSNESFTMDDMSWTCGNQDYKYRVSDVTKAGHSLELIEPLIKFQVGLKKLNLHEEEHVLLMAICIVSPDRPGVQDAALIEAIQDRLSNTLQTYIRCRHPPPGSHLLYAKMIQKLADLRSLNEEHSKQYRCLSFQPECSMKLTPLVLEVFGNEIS

A short description of assay [11]: BSK_3C_SRB: Viability Assessment in the BioMAP Diversity Plus: 3C Assay (AID 2283023).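 Note: fitted both ways against DMSO so a hit may be signal rise or drop.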 To be noted: primary human endothelial cells (HUVEC). The essentials: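 Primary human umbilical vein endothelial cells in the 3C system were read 24 h after compound dosing. Total protein was stained with 0.1% sulforhodamine B after 10% TCA fixation and read at 560 nm, with bidirectional fitting against DMSO as baseline.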

Read-out in assay [12]: Matrix Metallopeptidase 1 (MMP1), MMP1 (gene 4312)
The assay is described as follows: BSK_BE3C_MMP1: BioMAP Diversity Plus: BE3C Assay for Matrix Metallopeptidase 1 (MMP1) Biomarker Activity (AID 2283024). To be noted: primary human bronchial epithelial cells; actives raise or lower the signal. The essentials:
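Primary human bronchial epithelial cells were dosed with test chemicals, and MMP1 levels were measured by ELISA 24 h later. Data were fitted bidirectionally against DMSO as the negative control and activity baseline.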

Read-out in assay [13]: Pselectin, SELP (gene 6403)
The experiment in a line: BSK_4H_Pselectin: BioMAP Diversity Plus: 4H Assay for Pselectin Biomarker Activity (AID 2283026). The conditions noted are these: primary human endothelial cells (HUVEC); actives raise or lower the signal. The essentials:
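Primary human umbilical vein endothelial cells were exposed to test chemical for 24 h, then cell-surface P-selectin was quantified by ELISA. Activity was fitted bidirectionally against DMSO as negative control and baseline.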

Assay [14] can be described thus: BSK_4H_SRB: Viability Assessment in the BioMAP Diversity Plus: 4H Assay (AID 2283027).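 Note: cells exposed to compound for 24 h before staining.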 To be noted: primary human endothelial cells (HUVEC). In a few lines:
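Human umbilical vein endothelial cells were dosed with chemical and, after 24 h, fixed with 10% TCA, stained with 0.1% sulforhodamine B, and read at 560 nm to give total protein as a cytotoxicity measure. Bidirectional fitting relative to DMSO control.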

Read-out in assay [15]: Thrombomodulin, THBD (gene 7056)
The assay is described as follows: BSK_3C_Thrombomodulin: BioMAP Diversity Plus: 3C Assay for Thrombomodulin Biomarker Activity (AID 2283029). The conditions noted are these: primary human endothelial cells (HUVEC); actives raise or lower the signal. In a few lines: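 Primary human umbilical vein endothelial cells (3C system) were exposed to chemical for 24 h, then thrombomodulin levels were measured by ELISA. Activity was fitted bidirectionally against the DMSO negative control as baseline.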

Read-out in assay [16]: Urokinase-type plasminogen activator receptor (uPAR), PLAUR (gene 5329)
The experiment in a line: BSK_4H_uPAR: BioMAP Diversity Plus: 4H Assay for Urokinase-type plasminogen activator receptor (uPAR) Biomarker Activity (AID 2283030). The conditions noted are these: primary human endothelial cells (HUVEC); actives raise or lower the signal. In a few lines:
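Primary human umbilical vein endothelial cells were exposed to chemical for 24 h before cell-surface uPAR was quantified by ELISA. Activity was fitted bidirectionally against the DMSO negative control baseline.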

Assay [17] deals with human RAR-related Orphan Receptor gamma (RORg), RORC (gene 6097) (UniProt P51449). The experiment in a line: ATG_RORg_TRANS: Attagene TRANS-FACTORIAL HepG2 Assay for human RAR-related Orphan Receptor gamma (RORg) (AID 2283011; active = hit-call score of the fitted dose curve at least 0.9, where 1 is the maximum). The essentials: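 Readout: reporter transcript induction (RT-PCR, fluorescent primer extension, capillary electrophoresis) after 24 h compound exposure of transiently transfected HepG2 cells carrying a RORg-Gal4 chimera and GAL4-UAS reporters; DMSO served as baseline, with increasing signal fitted.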
Sequence of human RAR-related Orphan Receptor gamma (RORg), RORC (gene 6097) (P51449 whole entry, looked up, the tested form may be a part): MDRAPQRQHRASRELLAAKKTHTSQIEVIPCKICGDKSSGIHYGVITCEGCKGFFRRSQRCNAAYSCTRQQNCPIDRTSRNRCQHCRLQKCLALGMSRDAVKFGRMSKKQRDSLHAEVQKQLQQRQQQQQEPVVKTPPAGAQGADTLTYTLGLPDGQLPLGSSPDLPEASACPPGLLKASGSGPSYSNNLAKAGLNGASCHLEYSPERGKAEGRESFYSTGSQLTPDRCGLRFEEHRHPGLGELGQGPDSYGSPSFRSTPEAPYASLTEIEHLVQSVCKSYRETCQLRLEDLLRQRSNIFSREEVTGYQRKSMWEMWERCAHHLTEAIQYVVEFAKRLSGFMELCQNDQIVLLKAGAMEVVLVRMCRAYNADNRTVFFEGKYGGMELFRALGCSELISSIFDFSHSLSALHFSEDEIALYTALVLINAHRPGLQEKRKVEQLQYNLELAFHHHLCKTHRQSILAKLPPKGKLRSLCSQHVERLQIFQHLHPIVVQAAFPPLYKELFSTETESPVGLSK

Read-out in assay [18]: Monokine induced gamma interferon (MIG), CXCL9 (gene 4283)
The assay is described as follows: BSK_3C_MIG: BioMAP Diversity Plus: 3C Assay for Monokine induced gamma interferon (MIG) Biomarker Activity (AID 2283021). To be noted: primary human endothelial cells (HUVEC); actives raise or lower the signal. In a few lines:
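Primary human umbilical vein endothelial cells in the 3C system were exposed to chemical for 24 h, after which MIG was quantified by ELISA. Activity was fitted bidirectionally against DMSO as negative control and baseline.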

A short description of assay [19]: BSK_BE3C_SRB: Viability Assessment in the BioMAP Diversity Plus: BE3C Assay (AID 2283028). To be noted: primary human bronchial epithelial cells. In a few lines: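 Human primary bronchial epithelial cells were exposed to test chemicals for 24 h. Total protein in parallel cultures was then measured by staining with 0.1% sulforhodamine B after 10% TCA fixation, with absorbance read at 560 nm. Activity was fitted bidirectionally against DMSO.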

Values joined by “and” are separate entries in the source; they are usually repeats but may differ in a detail not shown here. Equal entries are not always repeated. Records with an inconclusive call do not appear. The source holds several records for some structures; these can differ, active in one and inactive in another. Active and inactive are the calls of the source. Rule for the calls, unless noted: active = hit-call score of the fitted dose curve at least 0.9, where 1 is the maximum; inactive = score below 0.9.

Sequence of E-selectin (Homo sapiens) (P16581 whole entry, looked up): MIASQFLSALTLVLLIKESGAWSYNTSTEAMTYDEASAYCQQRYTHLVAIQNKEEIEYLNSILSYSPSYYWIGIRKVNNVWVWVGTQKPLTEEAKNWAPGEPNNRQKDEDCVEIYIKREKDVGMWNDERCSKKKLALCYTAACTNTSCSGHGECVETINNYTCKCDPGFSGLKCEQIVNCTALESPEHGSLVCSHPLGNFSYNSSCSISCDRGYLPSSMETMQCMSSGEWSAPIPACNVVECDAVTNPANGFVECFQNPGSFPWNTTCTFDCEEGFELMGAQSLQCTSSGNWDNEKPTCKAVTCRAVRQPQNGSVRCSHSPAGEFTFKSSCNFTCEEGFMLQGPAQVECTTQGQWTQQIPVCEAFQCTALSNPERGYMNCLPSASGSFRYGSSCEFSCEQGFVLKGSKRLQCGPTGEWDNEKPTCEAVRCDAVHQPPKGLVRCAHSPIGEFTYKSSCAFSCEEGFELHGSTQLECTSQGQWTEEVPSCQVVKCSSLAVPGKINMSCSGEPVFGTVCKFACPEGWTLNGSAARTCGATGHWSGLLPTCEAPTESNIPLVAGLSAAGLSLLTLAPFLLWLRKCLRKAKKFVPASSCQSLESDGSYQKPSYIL
Sequence of human Thyroid Receptor alpha (THRa1), THRA (gene 7067) (P10827 whole entry, looked up, the tested form may be a part): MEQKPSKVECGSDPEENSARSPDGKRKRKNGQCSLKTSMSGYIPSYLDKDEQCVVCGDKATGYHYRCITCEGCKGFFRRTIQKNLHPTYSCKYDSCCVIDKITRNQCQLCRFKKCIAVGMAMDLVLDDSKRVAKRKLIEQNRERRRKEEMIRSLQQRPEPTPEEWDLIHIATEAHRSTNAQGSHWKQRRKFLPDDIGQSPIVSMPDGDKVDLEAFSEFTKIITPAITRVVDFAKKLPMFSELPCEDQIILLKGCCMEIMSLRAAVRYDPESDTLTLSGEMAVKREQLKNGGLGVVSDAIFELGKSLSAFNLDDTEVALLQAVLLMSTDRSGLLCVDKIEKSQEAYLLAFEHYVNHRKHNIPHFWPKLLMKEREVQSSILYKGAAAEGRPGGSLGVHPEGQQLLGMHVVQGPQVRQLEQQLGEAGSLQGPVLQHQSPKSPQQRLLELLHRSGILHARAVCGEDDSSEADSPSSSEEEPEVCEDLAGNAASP
Sequence of human Retinoid X Receptor beta (RXRb), RXRB (gene 6257) (P28702 whole entry, looked up, the tested form may be a part): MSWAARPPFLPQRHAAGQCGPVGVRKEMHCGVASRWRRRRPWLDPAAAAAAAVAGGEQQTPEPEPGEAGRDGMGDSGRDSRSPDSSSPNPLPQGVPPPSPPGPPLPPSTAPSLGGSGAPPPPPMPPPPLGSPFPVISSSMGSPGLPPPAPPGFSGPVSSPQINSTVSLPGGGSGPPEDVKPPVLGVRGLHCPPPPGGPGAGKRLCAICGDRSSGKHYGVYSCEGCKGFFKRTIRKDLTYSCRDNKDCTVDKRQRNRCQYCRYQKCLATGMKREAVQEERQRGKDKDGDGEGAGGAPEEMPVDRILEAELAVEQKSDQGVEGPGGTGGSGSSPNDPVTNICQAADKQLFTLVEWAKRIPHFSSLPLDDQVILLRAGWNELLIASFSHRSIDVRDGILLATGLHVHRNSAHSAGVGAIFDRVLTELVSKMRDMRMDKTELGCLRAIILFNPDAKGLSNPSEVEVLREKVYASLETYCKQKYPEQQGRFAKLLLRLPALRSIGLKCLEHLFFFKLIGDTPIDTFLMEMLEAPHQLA

A word on the AC50: it is the midpoint of the concentration-response curve, whichever way the signal moves. As to `NCC(F)(F)C(F)(F)C(F)(F)C(F)(F)C(F)(F)C(F)(F)C(F)(F)C(F)(F)F`, the compound was called inactive in assay [1], in assay [2], in assay [3], in assay [4], in [5] and in assay [6]. Besides, the result in assay [7], in [8], in assay [9], in assay [10], in [11] and in assay [12] was inactive. Further, the outcome in [13], in assay [14], in assay [15] and in assay [16] was inactive. In assay [6], the AC50 was 0.57 µM (active).
On to `Cc1cnccn1`, for which the call in [17], in [1], in assay [3], in [4], in [5] and in assay [6] was inactive. Also, the result in assay [7], in [8], in assay [9], in assay [18], in assay [11] and in assay [12] was inactive. Further, the result in assay [13], in [14], in [19], in assay [15] and in [16] was inactive.
With `Cc1ccc2c(c1)OCC(=O)CO2`, the compound was classed as inactive in assay [17] and in assay [10].
For `CCn1c2ccccc2c2ccccc21`, the compound was called inactive in assay [1], in assay [3] and in assay [10]. Further, the AC50 in [2] was 13.3 µM (active).
For `CN1CN(C)CN(C)C1`, the compound was called inactive in assay [17], in assay [1] and in assay [10].
With `COCCC(=O)OC`, the result in [17], in [3] and in assay [10] was inactive.
In the case of `OCCC(O)CO` (stereo not given), the call in assay [1], in assay [2], in [3] and in [10] was inactive.
As for `O=C(O)C(F)(F)C(F)(F)C(F)(F)C(=O)O`, the compound was called inactive in assay [17], in assay [1], in assay [3], in [4], in [5] and in assay [6]. The outcome in assay [7], in [8], in assay [9], in assay [10], in assay [11] and in assay [12] was inactive. The result in [13], in assay [14], in [15] and in assay [16] was inactive.
Take `O=C(O)C(F)(F)OC(F)(F)C(F)(F)OC(F)(F)C(F)(F)OC(F)(F)F`: the call in assay [1], in assay [3], in assay [4], in assay [5], in assay [6] and in assay [7] was inactive. Moreover, the outcome in [8], in [9], in [18], in assay [10], in [11] and in [13] was inactive. In addition, the result in [14], in assay [19], in assay [15] and in assay [16] was inactive. In addition, the AC50 in assay [2] is 13.2 µM (active); in [12], 2.78 µM (active) and 3.97 µM (active) and 11.8 µM (active).
For `O=C1c2ccccc2C(=O)c2c(Cl)cccc21`, the outcome in [1], in assay [3] and in assay [10] was inactive. Moreover, in [2], the AC50 was 28.4 µM (active).
In the case of `CCCCCCCCn1sc(Cl)c(Cl)c1=O`, the compound was called inactive in assay [17], in [1] and in [10].
Turning to `Nc1cc([N+](=O)[O-])cc(Cl)c1O`, the outcome in assay [17], in [1], in [4], in [5], in assay [6] and in assay [7] was inactive. Besides, the outcome in assay [8], in assay [9], in assay [11], in [12], in assay [13] and in [14] was inactive. For the same compound, the result in assay [15] and in [16] was inactive.
